Our source for the binding signal values is publication PMC8384837, “Expanding the binding specificity for RNA recognition by a PUF domain”.

Holding throughout (assay): yeast three-hybrid, YBZ-1, SC-Leu-His + 0.5 mM 3-AT, 4 days
Holding throughout (conditions): tags: N-Gal4 AD-HA kept; label: inside an RPR1-promoter hybrid RNA with tandem MS2 sites; ssRNA

In one assay the target is PUM1 PUF domain R8-RWQ (Homo sapiens, UniProt Q14671 828-1176, N1122R;Y1123W). In a few lines:
(§1)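 Pumilio-1 PUF domain libraries, randomized (NNK) at the three base-contacting residues of each repeat, were co-expressed with matching RNA elements from a centromeric plasmid in strain YBZ-1 (LexA–MS2 coat fusion, HIS3 reporter). Transformants were plated on SC-Leu (input) and SC-Leu-His + 0.5 mM 3-AT (selection) for four days, and repeat regions were PCR-amplified and Illumina-sequenced. The interaction score is the log2 change in variant frequency from input to selection, with pseudocount 1 where absent.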

The target in the next assay is PUM1 PUF domain R8-IYV (Homo sapiens, UniProt Q14671 828-1176, N1122I;Q1126V). In a few lines: as §1
Another assay has as its target PUM1 PUF domain R8-MYR (Homo sapiens, UniProt Q14671 828-1176, N1122M;Q1126R). The method, boiled down:
as §1

Another assay deals with PUM1 PUF domain R5-SRL (Homo sapiens, UniProt Q14671 828-1176, C1007S;Q1011L). In a few lines: as §1
In another assay the target is PUM1 PUF domain R3-VCE (Homo sapiens, UniProt Q14671 828-1176, C935V;R936C;Q939E). In a few lines:
as §1

The next assay has as its target PUM1 PUF domain R4-EWG (Homo sapiens, UniProt Q14671 828-1176, N971E;H972W;Q975G). In a few lines: as §1
The next assay has as its target T1, PUM1 PUF domain R6-LWR (Homo sapiens, UniProt Q14671 828-1176, N1043L;Y1044W;Q1047R).
T1 sequence: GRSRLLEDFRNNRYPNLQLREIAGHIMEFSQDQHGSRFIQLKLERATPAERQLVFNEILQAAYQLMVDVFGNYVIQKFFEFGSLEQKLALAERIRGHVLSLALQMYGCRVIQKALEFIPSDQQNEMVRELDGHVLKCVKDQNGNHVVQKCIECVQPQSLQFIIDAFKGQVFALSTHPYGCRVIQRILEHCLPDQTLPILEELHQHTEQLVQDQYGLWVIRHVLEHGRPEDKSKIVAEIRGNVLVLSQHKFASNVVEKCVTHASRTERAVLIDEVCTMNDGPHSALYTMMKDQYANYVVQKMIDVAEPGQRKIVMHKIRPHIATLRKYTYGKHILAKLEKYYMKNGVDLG
The method, boiled down: as §1

The next assay addresses PUM1 PUF domain R8-SWK (Homo sapiens, UniProt Q14671 828-1176, N1122S;Y1123W;Q1126K). The method, boiled down:
as §1

In a further assay the target is PUM1 PUF domain R3-GWF (Homo sapiens, UniProt Q14671 828-1176, C935G;R936W;Q939F). The method, boiled down:
as §1

In another assay the target is PUM1 PUF domain R1-HLR (Homo sapiens, UniProt Q14671 828-1176, S863H;R864L;Q867R). In a few lines:
as §1

For “GGCUAGAACUAGUGGAUCCCCCGGCGCCCGGCGGCUCGAGCCCGGGUAAGCGUAAAUAGUCUGCAUGCCGCCGGGCGCCAUGCCUGCAGGUCGACUCUAGAAAACAUG”, the binding signal with PUM1 PUF domain R8-RWQ was 5.71 log2 enrichment (interaction score); with PUM1 PUF domain R8-IYV, 2.44 log2 enrichment (interaction score); in the assay with PUM1 PUF domain R8-MYR it was 4.58 log2 enrichment (interaction score).

On to “GGCUAGAACUAGUGGAUCCCCCGGCGCCCGGCGGCUCGAGCCCGGGUAAGUGUUAAUAGUCUGCAUGCCGCCGGGCGCCAUGCCUGCAGGUCGACUCUAGAAAACAUG”, for which, in the assay with PUM1 PUF domain R5-SRL, the binding signal was 2.41 log2 enrichment (interaction score).

Turning to “GGCUAGAACUAGUGGAUCCCCCGGCGCCCGGCGGCUCGAGCCCGGGUAAGUGUAAAUAGUCUGCAUGCCGCCGGGCGCCAUGCCUGCAGGUCGACUCUAGAAAACAUG”, the binding signal in the assay with PUM1 PUF domain R8-RWQ was 6.33 log2 enrichment (interaction score); in the assay with PUM1 PUF domain R5-SRL, 3.16 log2 enrichment (interaction score); with PUM1 PUF domain R3-VCE, 2.11 log2 enrichment (interaction score); with PUM1 PUF domain R4-EWG it was 3.6 log2 enrichment (interaction score); with PUM1 PUF domain R6-LWR, 5.05 log2 enrichment (interaction score); in the assay with PUM1 PUF domain R8-SWK, 5.34 log2 enrichment (interaction score). Further, the binding signal in the assay with PUM1 PUF domain R8-IYV was 2.36 log2 enrichment (interaction score); in the assay with PUM1 PUF domain R8-MYR it was 4.65 log2 enrichment (interaction score); in the assay with PUM1 PUF domain R3-GWF, 5.35 log2 enrichment (interaction score).

With “GGCUAGAACUAGUGGAUCCCCCGGCGCCCGGCGGCUCGAGCCCGGGUAAGUGUAAAUCGUCUGCAUGCCGCCGGGCGCCAUGCCUGCAGGUCGACUCUAGAAAACAUG”, the binding signal with PUM1 PUF domain R1-HLR was 3.24 log2 enrichment (interaction score).

As to “GGCUAGAACUAGUGGAUCCCCCGGCGCCCGGCGGCUCGAGCCCGGGUAAGUGUAAAUUGUCUGCAUGCCGCCGGGCGCCAUGCCUGCAGGUCGACUCUAGAAAACAUG”, the binding signal in the assay with PUM1 PUF domain R1-HLR was 2.68 log2 enrichment (interaction score).

With “GGCUAGAACUAGUGGAUCCCCCGGCGCCCGGCGGCUCGAGCCCGGGUAAGUGUAAGUAGUCUGCAUGCCGCCGGGCGCCAUGCCUGCAGGUCGACUCUAGAAAACAUG”, in the assay with PUM1 PUF domain R3-VCE, the binding signal is 3.08 log2 enrichment (interaction score).

Take “GGCUAGAACUAGUGGAUCCCCCGGCGCCCGGCGGCUCGAGCCCGGGUAAGUGUACAUAGUCUGCAUGCCGCCGGGCGCCAUGCCUGCAGGUCGACUCUAGAAAACAUG”: the binding signal with PUM1 PUF domain R4-EWG was 1.12 log2 enrichment (interaction score).
